# Experimental data reported in PubChem BioAssay AID1036 (National Center for Advancing Translational Sciences (NCATS), 2008).
# Inconclusive results are not listed. Calls of active or inactive are those of the source. Calls follow the shape of the full dose curve.
# Experiment: NSCLC 1 Cell Viability Secondary Assay for qHTS Assay for Epigenetic Modulator
# Conditions: NSCLC 1 cells viability, MTS absorbance, 4 days
# Excerpt: NIH Molecular Libraries Screening Centers Network [MLSCN] NIH Chemical Genomics Center [NCGC] MLSCN Grant: 1 X01 MH079860-01 Assay Provider: Elisabeth D. Martinez, University of Texas SW Medical Center NCGC Assay Overview: This secondary assay characterizes selected actives identified in the qHTS of the Locus Derepression (LDR) assay (PubChem AID 597). The LDR assay detects the derepression of a GFP reporter that is stably integrated in a region of the genome of murine c127i mammary cells that is presumably silenced. Compounds that cause derepression of the locus to express GFP are identified by enumerating GFP positive cells using a laser-scanning microplate cytometer. Selected LDR actives were assayed for killing of NSCLC 1, a patient-derived nonsmall cell lung carcinoma line. Known epigenetic drugs, like histone deacetylase inhibitors, can block cancer cell growth. NSCLC 1 cell viability was measured using Cell Titer 96 AQueous One (Promega), an assay which detects the ability of metabolically active cells to reduce a tetrazolium salt substrate (MTS), into a soluble formazan product that can be measured by colorimetry.
# NCGC Assay Protocol Summary NSCLC 1 cells were plated in 96-well flat bottom tissue culture dishes (Corning) and grown overnight at 37 C and 5% CO2, then treated with compounds, incubated 4 days, and assayed for viability using the Cell Titer 96 AQueous One kit (Promega) according to the manufacturer's protocol. Absorbance at 490 nm and 650 nm (reference) was measured by a Spectra Max (Molecular Devices). Data were normalized to the untreated control (100% viability). Each cell line was tested in one or two independent assays, each containing 4 or 8 replicates. For further details, see R.L. Johnson, W. Huang, A. Jadhav, C.P. Austin, J. Inglese, E.D. Martinez, A Quantitative High-Throughput Screen Identifies Potential Epigenetic Modulators of Gene Expression, Analytical Biochemistry (2007), doi: 10.1016/j.ab.2007.12.028
SMILES,Potency,outcome
CC(/C=C/C(=O)NO)=C\[C@@H](C)C(=O)c1ccc(N(C)C)cc1,100 nM (active),
O=Nc1ccc(O)c2ncccc12,4000 nM (active),
O=C(CSc1cccc2cccnc12)NCc1ccccc1,,inactive
CN1C(=S)SC(c2ccccc2)N(C)C1c1ccccc1 (configuration not stated),,inactive
CC(C)C(=O)NC(c1ccco1)c1cc([N+](=O)[O-])c2cccnc2c1O (configuration not stated),8000 nM (active),
CC(C)C(=O)NC(c1ccc(N(C)C)cc1)c1ccc2cccnc2c1O (configuration not stated),300 nM (active),
CC(C)C(=O)NC(c1ccco1)c1ccc2cccnc2c1O (configuration not stated),1000 nM (active),
